Reference: PubChem BioAssay (NCI)
This is part of a sample that, as a whole, favours compounds with a hit. Of some 83,000 tested, about 20% had one in any assay.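 For each line, cells grew in 96-well plates with the test compound present at a single concentration for 48 hours.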 Active and inactive are the calls of the source. Rule for the calls: active = growth percent below 10; inactive = the rest.

tested on: HL-60(TB) leukemia; assay: NCI-60 one-dose screen, 48 h (100 = growth as untreated, 0 = no growth, -100 = all killed); settings: 10 µM unless noted

SMILES	growth
CN1CCc2c(c3ccccc3c3ccccc23)C1	35.1% (inactive)
CCCCC#Cc1c(/C=C(\CCCC)SCC)n(C)c(=O)[nH]c1=O	92.8% (inactive)
O=[N+]([O-])c1ccc(/C=C/C=C/c2ccccc2)c(Cl)c1	91.9% (inactive)
Cc1nc2scc(-c3ccc(Cl)cc3)n2c(=O)c1CCN1CCOCC1	99.6% (inactive)
C/C(Cc1ccccc1)=N\O	13.8% (inactive)
COC(=O)[C@]12CC[C@@H](C)[C@H](C)[C@@H]1C1=CC[C@@H]3[C@@]4(C)C(C#N)=CC(C)=C4CC[C@@]3(C)[C@]1(C)CC2	-19.3% (active)
COc1ccc(/C(=C\c2cc(OC)c(OC)c(OC)c2)C(=O)Nc2nc3ccc(Cl)cc3s2)cc1	81.4% (inactive)
COc1cc2c(cc1O)c(=O)n(CCN(C)C)c1c3cc4c(cc3ncc21)OCO4	-29.2% (active)
Nc1c(C(=O)Nc2ccccc2Cl)sc2nc3c(cc12)C(=O)CCC3	67.1% (inactive)
C#CC#CC#CC#CC#CC#CC#CC#CC[C@H]1OC[C@H](COC(=O)O[C@@H](C(=O)O[C@H]2C[C@@]3(O)[C@@H](OC(=O)c4ccccc4)[C@@H]4[C@]5(OC(C)=O)CO[C@@H]5C[C@H](O)[C@@]4(C)C(=O)[C@H](OC(C)=O)C(=C2C)C3(C)C)[C@@H](NC(=O)c2ccccc2)c2ccccc2)O1	11.3% (inactive)
O=c1cc(Cl)nc2ccccn12	92.9% (inactive)
O=C(O)c1cn(C2CC2)c2cc(N3CCN(Cc4nnc(Nc5ccccc5)o4)CC3)c(F)cc2c1=O	91.4% (inactive)
NS(=O)(=O)c1ccc(-n2nc(C(=O)N/N=C\c3ccc(F)cc3)cc2-c2ccc(Cl)cc2)cc1	121% (inactive)
c1ccc(Cc2cccc[n+]2C(c2ccccc2)c2ccccc2)cc1	4.63% (active)
Cc1cc(C)nc(SC2=C(Nc3cc(Cl)ccc3O)C(=O)N(Cc3ccccc3)C2=O)n1	85.3% [30 µM] (inactive)
Nc1ccc(F)cc1F	97.9% (inactive)
O=c1c2cc(F)ccc2sc2c(NCCCN3CCCC3)nc3ccccc3c12	13.9% (inactive)
Clc1cc(Cl)c(OCCCCCCN2CCNCC2)c(Cl)c1	-34.3% (active)
Clc1ccc2c(c1)-n1cccc1C(c1ccc3ccccc3c1)=NC2	76.9% (inactive)

SMILES	growth
COc1ccc(-c2cc(/C=C3\C(=O)Nc4ccc(OC)cc43)[nH]n2)cc1	-0.36% (active)
COc1c(C(=O)Nc2ccc(C)c(Br)c2)ccc2ccccc12	91.2% (inactive)
O=C(CN1C(=O)S/C(=C\C(Cl)=C\c2ccccc2)C1=O)NC1C=CS(=O)(=O)C1 (configuration not stated)	-5.2% (active)
CCOC(=O)c1cc2c(n1Cc1cc(OC)c(OC)c(OC)c1)-c1oncc1CCC2	-8.69% (active)
O=C1c2ccccc2C(=O)c2c1ccc(C(=O)O)c2[N+](=O)[O-]	65.1% (inactive)
O=C(N/N=C/c1ccc([N+](=O)[O-])cc1)c1ccccc1Nc1cccc(C(F)(F)F)c1	108% (inactive)
CC(C)C1CCC(C)C(O)C1 (configuration not stated)	103% (inactive)
Nc1nc(N)c(N=Nc2c(Br)cc(S(N)(=O)=O)cc2Br)c(N)n1	105% (inactive)
C[C@]12CC[C@H]3[C@@H](CC=C4C[C@@H](O)CC[C@@]43C)[C@@H]1CC[C@@H]2C(=O)C/C=N/O	78.9% (inactive)
C/C(=N\NC(=O)c1ccc(C(C)(C)C)cc1)c1ccc(O)cc1O	9.36% (active)
COc1ccc(-c2cc(-c3ccc(Nc4nc(Nc5ccc(Cl)cc5)nc(Nc5ccc(Cl)cc5)n4)cc3)nc(N)c2C#N)cc1	28.3% (inactive)
COc1ccc(Nc2ncnc3c2c(SC)nn3-c2ccccc2)cc1	90.5% (inactive)
COC1=CC(c2ccc[nH]2)=N/C1=C\c1[nH]c(C)c(C(=O)OC(C)C)c1C	2.29% (active)
C=C(CO)[C@@H]1CC[C@]2(COC3CCCCO3)CC[C@]3(C)[C@H](CC[C@@H]4[C@@]5(C)C=C(C=O)C(=O)C(C)(C)[C@@H]5CC[C@]43C)[C@@H]12 (some centres not stated)	-59.8% (active)
CC1(C)CC(=O)C2=C(C1)N(c1ccc(OC(F)(F)F)cc1)C(N)=C(C#N)C2c1ccc(Cl)cc1 (configuration not stated)	102% (inactive)
N#Cc1ccc(-c2ccc(-c3cccs3)o2)cc1F	89.3% (inactive)
CSc1nc(O)c(-c2ccccc2)c(=O)[nH]1	89.5% (inactive)
Cc1ccc2c(c1)C(=O)C(c1c(-c3[nH]c(=O)c4ccc(C)cc4c3O)c(O)c3ccccc3c1O)=NC2=O	8.93% (active)
